# Results as given in PubChem BioAssay (NCATS).
# Several values for one entry are separate records, joined by “and”; a condition that tells them apart may be missing. Equal entries are not always repeated. Records with an inconclusive call do not appear. Activity calls are given as the source filed them. Unless noted, calls follow the shape of the dose curve; as a rule, active = well fitted curve in the direction sought with a large enough effect; inconclusive = small, poorly fitted or top-dose-only effect, or another doubt; inactive = no such curve, though single readings can be large; an effect the other way counts as inactive or inconclusive.
# How the values were obtained:
# [1] = target: Thyroid hormone receptor beta (Homo sapiens) (UniProt P10828); assay: qHTS assay for small molecule agonists of thyroid hormone receptor beta signaling (AID 588545; calls by dose curve)
# In short: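 Agonist-mode beta-lactamase reporter assay, HEK 293 cells, 2% charcoal/dextran FBS; cells plated 4 hrs, compound 18 hrs at 37 C, CCF4 2 hrs RT. Normalized to 10 nM T3 (100%) and DMSO (0%); Hill fit gives EC50, efficacy.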
# [2] = qHTS assay for small molecule antagonists of retinoid X receptor alpha signaling (AID 588546; active = well fitted inhibition curve with a large enough effect in the signal ratio, with a control signal flat, not every such curve was filed as active; the % refers to the signal ratio;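 also: cells stimulated with 9-cis-retinoic acid as agonist; % is scaled to controls: 0 for no effect and ±100 for the full control effect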); settings: HEK293T RXRa-UAS-bla, beta-lactamase ratio, antagonist mode; measured here: W530 green channel, cytotoxicity proxy
# In short: (§1)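 Beta-lactamase reporter inhibition, read as CCF4 fluorescence ratio (ex 405, em 460/530 nm) after 2 h at RT. HEK293T UAS-bla cells, 2500/well, were stimulated with 9-cis-RA at 500 or 100 nM final alongside test compound for 18 h at 37 C.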
# [3] = target: Retinoic acid receptor RXR-alpha (Homo sapiens) (UniProt P19793); assay: as above; settings: HEK293T RXRa-UAS-bla, beta-lactamase ratio, antagonist mode
# In short: as §1
# [4] = target: Thyroid hormone receptor beta (Homo sapiens) (UniProt P10828); assay: qHTS assay for small molecule antagonists of thyroid hormone receptor beta signaling (AID 588547; active = well fitted inhibition curve with a large enough effect in the signal ratio, with a control signal flat, not every such curve was filed as active; the % refers to the signal ratio;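 also: cells stimulated with 0.4 nM T3 agonist during compound exposure; series mostly up to about 77 µM; % is scaled to controls: 0 for no effect and ±100 for the full control effect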); settings: TR-UAS-bla HEK293, beta-lactamase ratio, antagonist mode, 18 h
# In short: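 TR-UAS-bla GripTite HEK293 cells in 2% charcoal/dextran FBS medium; compounds 0.59 nM to 92 uM with T3 at 0.4nM final, 18 h at 37 C. Beta-lactamase read by CCF4 fluorescence (460/530 nm); Hill fits gave IC50 and efficacy.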
# [5] = target: Voltage-gated inwardly rectifying potassium channel KCNH2 (Homo sapiens) (UniProt Q12809); assay: qHTS Assay for Small Molecule Inhibitors of the Human hERG Channel Activity (AID 588834);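 also: top concentration of the series differs between compounds; % is scaled to controls: 0 for no effect and ±100 for the full control effect; lower thallium flux fluorescence means stronger hERG block; nearly all actives have a fitted effect of over 50% in size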
# In short: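 U2OS cells transduced with hERG via BacMam (MOI ~100), plated 2000/well, loaded with FluxOR thallium dye, compound ~10 min, then stimulation buffer; fluorescence decrease read kinetically; AC50 from Hill fits.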
# [6] = qHTS assay for small molecule agonists of the antioxidant response element (ARE) signaling pathway (AID 651741; active = well fitted activation curve with a large enough effect in the signal ratio; the % refers to the signal ratio; also: potency is read from the fitted curve at half-maximal effect)
# In short: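 CellSensor ARE-bla HepG2 cells (2,000/well) carrying ARE-driven beta-lactamase, exposed 16 h at 37 C. LiveBLAzer B/G FRET substrate added for 2 h at room temperature; fluorescence intensity read.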
# [7] = qHTS assay for small molecule activators of the p53 signaling pathway (AID 651743; active = well fitted activation curve with a large enough effect in the signal ratio, not every such curve was filed as active; the % refers to the signal ratio; also: series mostly up to about 92 µM; % of control where 0% means no effect); settings: HCT-116 p53RE-bla, beta-lactamase FRET ratio, 16 h; stronger effect = higher value
# In short: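 p53RE-bla HCT-116 cells carrying a beta-lactamase reporter under p53 response elements were exposed to compounds for 16 hours at 37 C. Reporter activity read as fluorescence after 2 hours at room temperature with LiveBLAzer B/G FRET substrate.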
# [8] = qHTS assay for small molecule activators of the nuclear factor-kappa B (NF-kB) signaling pathway (AID 651749; active = well fitted activation curve with a large enough effect in the signal ratio; the % refers to the signal ratio; also: series mostly up to about 77 µM; % of control where 0% means no effect); settings: NF-kB-bla ME-180 cells, beta-lactamase FRET ratio, 16 h; stronger effect = higher value
# In short: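 NF-kB-bla ME-180 cells carrying a beta-lactamase reporter under an NF-kB response element, 2,000 cells/well, exposed to compound for 16 hr at 37C; FRET-based beta-lactamase fluorescence read-out of pathway activation.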
# [9] = qHTS assay for environmental chemicals that activate the Aryl hydrocarbon Receptor (AhR) signaling pathway (AID 651777); settings: 1A2-DRE human hepatoma cells, luciferase, 24 h; stronger effect = higher value; also: % of control where 0% means no effect; nearly all actives have a fitted effect of over 15% in size
# In short: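 Human hepatoma 1A2-DRE cells stably carrying a DRE/CYP1A2 promoter–luciferase reporter, 1,200 cells/well, exposed to compound 24 hr at 37 C. Luciferase read by One-Glo luminescence after 30 min at room temperature; increased signal marks AhR activation.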
# [10] = target: Peroxisome proliferator-activated receptor alpha (Homo sapiens) (UniProt Q07869); assay: qHTS assay for small molecule agonists of the peroxisome proliferator-activated receptor alpha (PPARalpha) signaling pathway (AID 651778); settings: PathHunter PPARalpha complementation, chemiluminescence, 6 h; stronger effect = higher value; also: % of control where 0% means no effect
# In short: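 Enzyme-fragment complementation assay in which ligand-bound PPARalpha translocates and forms an active enzyme that generates chemiluminescence. Cells were plated overnight, exposed to compound for 6 hr at 37 C, and then given detection reagent for 60 min at room temperature.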
# [11] = target: Nuclear receptor ROR-gamma (Homo sapiens) (UniProt P51449); assay: qHTS assay for small molecule antagonists of the retinoid-related orphan receptor gamma (ROR-gamma) signaling pathway (AID 651802);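 also: luciferase reporter luminescence driven by ROR response element; series mostly up to about 92 µM; % is scaled to controls: 0 for no effect and ±100 for the full control effect; nearly all actives have a fitted effect of over 60% in size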
# In short: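 CHO cells with TET-inducible ROR-gamma and RORE-luciferase reporter, dosed then doxycycline-induced. After 16 h at 37C, One-Glo luminescence read; decreased signal indicates antagonism.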
# [12] = qHTS assay for small molecule agonists of the antioxidant response element (ARE) signaling pathway measured by Nrf2-dependant transcriptional activity (AID 720636; active = well fitted curve in the direction sought with a large enough effect in the repeat runs; an effect the other way counts as inactive or inconclusive; also: % of control where 0% means no effect)
# In short: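 ARE-luc HepG2 cells carrying an Nrf2-responsive luciferase reporter, in medium with 1% dialyzed FBS, exposed to compound for 16 hr at 37 C, 5% CO2. Luminescence read 30 min after ONE-Glo addition.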
# [13] = qHTS assay for small molecule antagonists of the retinoid-related orphan receptor gamma (ROR-gamma) signaling pathway - cell viability counter screen (AID 720652; active = well fitted curve in the direction sought with a large enough effect in the repeat runs; an effect the other way counts as inactive or inconclusive;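 also: series mostly up to about 92 µM; compound exposure lasted 16 hr before ATP read; % is scaled to controls: 0 for no effect and ±100 for the full control effect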)
# In short: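 CHO cells carrying TET-inducible ROR and RORE-luciferase reporter, plated 5 hr, then dosed with compound plus doxycycline. After 16 hr at 37 C, viability read as intracellular ATP by CellTiter-Glo luminescence.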
# [14] = qHTS assay for small molecule agonists of the antioxidant response element (ARE) signaling pathway measured by Nrf2-dependant transcriptional activity - cell viability counter screen (AID 720653; active = well fitted curve in the direction sought with a large enough effect in the repeat runs; an effect the other way counts as inactive or inconclusive; also: % is scaled to controls: 0 for no effect and ±100 for the full control effect); settings: ARE-bla HepG2 viability, CellTiter-Glo ATP luminescence, 16 h; stronger effect = lower value
# In short: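 ARE-bla HepG2 cells treated with compounds for 16 h at 37C; this counter screen measures viability as intracellular ATP by CellTiter-Glo luminescence after 30 min at room temperature.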
# [15] = qHTS assay for cell viability of HEK293 cells (AID 743288); settings: ATP luminescence (CellTiter-Glo), 18 h, stronger effect = lower value; also: % is scaled to controls: 0 for no effect and ±100 for the full control effect; nearly all actives have a fitted effect of over 50% in size
# In short: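 Parental HEK293 cells were seeded at 2,000 cells/well, rested at least 5 h at 37 C, then exposed to compounds in DMSO for 18 h at 37 C. Viability was read as ATP-dependent luciferase luminescence after 30 min at room temperature.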
# [16] = qHTS assay for cell viability of the p53RE-bla HCT-116 cell line (AID 743292); also: % is scaled to controls: 0 for no effect and ±100 for the full control effect; nearly all actives have a fitted effect of over 55% in size
# In short: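 CellSensor p53RE-bla HCT-116 cells (4,000/well) pre-incubated 5 h at 37 C, then exposed to compounds in DMSO for 16 h at 37 C. Viability read as ATP content by CellTiter-Glo luminescence after 30 min at room temperature.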
# [17] = Primary qHTS for inhibitors of nuclear receptor binding SET domain protein 2 (NSD2) in an RCH-ACV wild type WT cells (2C) (AID 1645877); also: potency is read from the fitted curve at half-maximal effect; nearly all actives have a fitted effect of over 70% in size
# [18] = target: Glutathione peroxidase 1 (Homo sapiens) (UniProt P07203); assay: Primary qHTS Assay for Inhibitors of Recombinant Selenoprotein Glutathione Peroxidase 1 (GPX1) (AID 1845191); also: % is scaled to controls: 0 for no effect and ±100 for the full control effect; nearly all actives have a fitted effect of over 65% in size
# In short: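 GR-coupled assay: compounds preincubated 30 min at room temperature with GPX1, then reaction started with CHP; final 10 nM GPX1, 1 mM GSH, 0.5 mM CHP, 0.5 mM NADPH, 100 nM GR, 0.01% BSA, pH 7.5 Tris buffer. NADPH fluorescence (340/450 nm) read at 0 and 15 min.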
# [19] = qHTS drug screen for cell cycle checkpoint inhibitors in PARPi-resistant BRCA-mutant ovarian cancer cell lines. (AID 1963452; calls by dose curve); settings: PEO1/OlaR viability, CellTiter-Glo luminescence, 96 h, stronger effect = lower value
# In short: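 PEO1, PEO4 and PEO1/OlaR ovarian cancer cells, 600 per well, exposed 96 h at 37C to a dilution series. Viability read by CellTiter-Glo luminescence, normalized to DMSO and empty wells; activity summarized as Z-AUC.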
# Chain of Thyroid hormone receptor beta (Homo sapiens) (P10828 whole entry, looked up): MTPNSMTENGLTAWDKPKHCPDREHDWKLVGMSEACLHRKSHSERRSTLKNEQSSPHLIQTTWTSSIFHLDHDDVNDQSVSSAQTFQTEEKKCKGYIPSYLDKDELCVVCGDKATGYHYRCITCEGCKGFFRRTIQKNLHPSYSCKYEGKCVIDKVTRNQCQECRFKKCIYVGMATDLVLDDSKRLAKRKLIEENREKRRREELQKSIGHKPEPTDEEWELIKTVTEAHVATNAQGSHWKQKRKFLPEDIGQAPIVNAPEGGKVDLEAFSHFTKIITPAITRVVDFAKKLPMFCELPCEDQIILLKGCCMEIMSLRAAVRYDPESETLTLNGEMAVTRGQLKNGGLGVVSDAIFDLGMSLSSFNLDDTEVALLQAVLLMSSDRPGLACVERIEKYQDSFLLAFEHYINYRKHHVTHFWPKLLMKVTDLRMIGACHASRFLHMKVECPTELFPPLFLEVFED
# Chain of Peroxisome proliferator-activated receptor alpha (Homo sapiens) (Q07869 whole entry, looked up, the tested form may be a part): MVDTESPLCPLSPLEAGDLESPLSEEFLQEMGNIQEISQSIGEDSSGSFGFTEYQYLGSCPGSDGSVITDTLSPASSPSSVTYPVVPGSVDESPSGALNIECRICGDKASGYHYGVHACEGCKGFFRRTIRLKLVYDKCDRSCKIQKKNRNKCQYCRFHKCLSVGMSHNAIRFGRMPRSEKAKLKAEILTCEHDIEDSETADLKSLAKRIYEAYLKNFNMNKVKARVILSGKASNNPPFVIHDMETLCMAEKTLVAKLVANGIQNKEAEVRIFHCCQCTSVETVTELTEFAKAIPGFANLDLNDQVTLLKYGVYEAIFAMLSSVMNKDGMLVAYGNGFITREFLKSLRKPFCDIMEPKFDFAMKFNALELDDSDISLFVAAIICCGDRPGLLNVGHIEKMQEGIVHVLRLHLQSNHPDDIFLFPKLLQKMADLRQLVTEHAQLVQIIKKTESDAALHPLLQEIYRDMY
# Chain of Retinoic acid receptor RXR-alpha (Homo sapiens) (P19793 whole entry, looked up): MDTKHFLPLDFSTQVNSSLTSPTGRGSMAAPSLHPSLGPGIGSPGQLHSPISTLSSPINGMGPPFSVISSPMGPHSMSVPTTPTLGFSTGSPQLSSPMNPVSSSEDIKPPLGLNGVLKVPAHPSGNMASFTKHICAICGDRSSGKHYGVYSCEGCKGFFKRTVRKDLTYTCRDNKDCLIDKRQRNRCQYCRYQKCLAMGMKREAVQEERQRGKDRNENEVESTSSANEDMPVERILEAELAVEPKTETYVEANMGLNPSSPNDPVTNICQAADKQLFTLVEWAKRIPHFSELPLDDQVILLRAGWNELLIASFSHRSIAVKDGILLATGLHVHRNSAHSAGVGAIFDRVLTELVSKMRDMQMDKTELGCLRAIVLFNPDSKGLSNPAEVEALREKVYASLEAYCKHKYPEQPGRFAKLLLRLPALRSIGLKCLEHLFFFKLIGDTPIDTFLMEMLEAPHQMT
# Chain of Glutathione peroxidase 1 (Homo sapiens) (P07203 whole entry, looked up): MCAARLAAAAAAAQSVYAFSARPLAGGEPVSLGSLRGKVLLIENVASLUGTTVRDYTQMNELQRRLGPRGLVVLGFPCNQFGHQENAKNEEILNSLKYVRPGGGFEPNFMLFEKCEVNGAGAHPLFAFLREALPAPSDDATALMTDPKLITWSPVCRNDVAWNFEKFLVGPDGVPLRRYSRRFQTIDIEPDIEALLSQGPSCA
# Chain of Nuclear receptor ROR-gamma (Homo sapiens) (P51449 whole entry, looked up): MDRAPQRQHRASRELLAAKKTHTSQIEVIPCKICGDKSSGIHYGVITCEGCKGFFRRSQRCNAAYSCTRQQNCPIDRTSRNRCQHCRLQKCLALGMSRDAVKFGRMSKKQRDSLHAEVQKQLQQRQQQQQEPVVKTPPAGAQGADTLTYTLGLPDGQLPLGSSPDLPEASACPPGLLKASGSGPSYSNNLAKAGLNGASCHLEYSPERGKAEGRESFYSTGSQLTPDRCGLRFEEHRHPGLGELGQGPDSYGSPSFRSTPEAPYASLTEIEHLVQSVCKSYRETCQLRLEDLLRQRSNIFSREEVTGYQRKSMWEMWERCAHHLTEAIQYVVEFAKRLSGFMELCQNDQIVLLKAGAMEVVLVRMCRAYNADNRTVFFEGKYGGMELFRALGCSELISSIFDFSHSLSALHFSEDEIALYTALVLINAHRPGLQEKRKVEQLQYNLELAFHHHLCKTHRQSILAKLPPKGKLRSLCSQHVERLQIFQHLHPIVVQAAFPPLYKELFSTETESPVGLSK
# Chain of Voltage-gated inwardly rectifying potassium channel KCNH2 (Homo sapiens) (Q12809 whole entry, looked up): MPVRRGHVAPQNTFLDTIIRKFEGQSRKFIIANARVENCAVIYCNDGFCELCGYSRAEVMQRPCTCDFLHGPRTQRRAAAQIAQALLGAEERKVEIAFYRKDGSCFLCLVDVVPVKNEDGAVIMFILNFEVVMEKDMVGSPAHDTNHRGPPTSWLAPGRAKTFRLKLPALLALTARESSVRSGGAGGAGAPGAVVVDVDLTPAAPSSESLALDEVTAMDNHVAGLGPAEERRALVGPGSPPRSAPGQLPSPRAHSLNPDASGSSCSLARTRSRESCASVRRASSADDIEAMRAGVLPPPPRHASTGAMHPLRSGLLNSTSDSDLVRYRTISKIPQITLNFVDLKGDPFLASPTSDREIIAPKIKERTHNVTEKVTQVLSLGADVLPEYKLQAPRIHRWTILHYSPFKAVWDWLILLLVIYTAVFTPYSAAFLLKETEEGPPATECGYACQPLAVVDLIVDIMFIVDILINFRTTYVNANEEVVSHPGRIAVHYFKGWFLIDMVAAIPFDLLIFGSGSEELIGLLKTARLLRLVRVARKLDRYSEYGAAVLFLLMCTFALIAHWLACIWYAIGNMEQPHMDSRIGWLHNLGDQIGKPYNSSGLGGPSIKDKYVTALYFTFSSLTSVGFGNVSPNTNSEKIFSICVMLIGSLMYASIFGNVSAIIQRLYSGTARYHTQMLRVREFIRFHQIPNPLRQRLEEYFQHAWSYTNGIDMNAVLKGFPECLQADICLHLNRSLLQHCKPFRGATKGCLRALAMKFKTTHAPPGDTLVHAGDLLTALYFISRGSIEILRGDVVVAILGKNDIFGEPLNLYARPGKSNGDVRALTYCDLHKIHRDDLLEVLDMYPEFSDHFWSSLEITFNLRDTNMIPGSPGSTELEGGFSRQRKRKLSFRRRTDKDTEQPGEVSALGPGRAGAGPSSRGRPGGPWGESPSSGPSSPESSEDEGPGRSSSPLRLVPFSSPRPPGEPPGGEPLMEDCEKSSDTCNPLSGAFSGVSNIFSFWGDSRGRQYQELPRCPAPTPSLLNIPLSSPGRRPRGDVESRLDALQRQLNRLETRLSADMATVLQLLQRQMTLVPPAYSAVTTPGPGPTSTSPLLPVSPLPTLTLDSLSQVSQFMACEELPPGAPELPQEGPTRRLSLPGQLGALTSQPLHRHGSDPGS
smiles,measurement,setting,value
CO[C@H]1/C=C/O[C@@]2(C)Oc3c(C)c(O)c4c(O)c(c(/C=N/N5CCN(C)CC5)c(O)c4c3C2=O)NC(=O)/C(C)=C\C=C\[C@H](C)[C@H](O)[C@@H](C)[C@@H](O)[C@@H](C)[C@H](OC(C)=O)[C@@H]1C,outcome,[1],inactive
same,max response,[2],12.2% and 0.217%
same,max response,[3],-24.8% (inactive) and 0.888% (inactive)
same,activity change % (negative = inhibition),[4],4.86% (inactive) and -12.3% (inactive)
same,outcome,[5],inactive
same,Potency,[6],54.5 µM (active)
same,activation,[7],-10.4% (inactive) and -9.54% (inactive)
same,activation,[8],-0.981% (inactive) and -2.03% (inactive)
same,activation,[9],0.185% (inactive) and -0.0706% (inactive)
same,max response,[10],-9.67% (inactive) and -6.67% (inactive)
same,outcome,[11],inactive
same,outcome,[12],inactive
same,outcome,[13],inactive
same,max response,[14],-3.19% (inactive) and -26% (inactive)
same,max response,[15],-14.9% (inactive) and -19.1% (inactive)
same,outcome,[16],inactive
same,Potency,[17],16.6 µM (active)
same,Potency,[18],inactive
same,Z-AUC,[19],1.24 (inactive)
same,Z-AUC,[19]; measured here: PEO1 parental Z-AUC,1.13
same,Z-AUC,[19]; measured here: PEO4 Z-AUC,1.29
